Source: ChEMBL document CHEMBL5308504, “Tm Shift (DSF) assay results for EUbOPEN Chemogenomics Library” (2023)
Numbered stars: 1 amine (or outer) side, 2 acyl side, 3 side chain; on linkers, the order of the positions; unused ones are H or OH. Bridge positions count the residues as written; N and C are the ends. Square brackets hold non-standard residues; d marks the D form. Peptide text beside a SMILES is read from it. I, II: the chains in the order shown. Hexamethylenediamine = C(CCCN[*:2])CCN[*:1]; Dip = N[C@H](C(=O)O)C(c1ccccc1)c1ccccc1; Chg = N[C@H](C(=O)O)C1CCCCC1; NMeA = CN[C@@H](C)C(=O)O

Assays:
[1] = biological target: Bromodomain-containing protein 4 (Homo sapiens) (UniProt O60885); conditions: Compound concentration 20.0 uM, Protein concentration 2.0 uM, Result type QC Liability
[2] = biological target: T1, Transcription intermediary factor 1-alpha (Homo sapiens) (UniProt O15164); conditions: Compound concentration 20.0 uM, Protein concentration 2.0 uM, Result type QC Liability
T1 sequence (whole entry): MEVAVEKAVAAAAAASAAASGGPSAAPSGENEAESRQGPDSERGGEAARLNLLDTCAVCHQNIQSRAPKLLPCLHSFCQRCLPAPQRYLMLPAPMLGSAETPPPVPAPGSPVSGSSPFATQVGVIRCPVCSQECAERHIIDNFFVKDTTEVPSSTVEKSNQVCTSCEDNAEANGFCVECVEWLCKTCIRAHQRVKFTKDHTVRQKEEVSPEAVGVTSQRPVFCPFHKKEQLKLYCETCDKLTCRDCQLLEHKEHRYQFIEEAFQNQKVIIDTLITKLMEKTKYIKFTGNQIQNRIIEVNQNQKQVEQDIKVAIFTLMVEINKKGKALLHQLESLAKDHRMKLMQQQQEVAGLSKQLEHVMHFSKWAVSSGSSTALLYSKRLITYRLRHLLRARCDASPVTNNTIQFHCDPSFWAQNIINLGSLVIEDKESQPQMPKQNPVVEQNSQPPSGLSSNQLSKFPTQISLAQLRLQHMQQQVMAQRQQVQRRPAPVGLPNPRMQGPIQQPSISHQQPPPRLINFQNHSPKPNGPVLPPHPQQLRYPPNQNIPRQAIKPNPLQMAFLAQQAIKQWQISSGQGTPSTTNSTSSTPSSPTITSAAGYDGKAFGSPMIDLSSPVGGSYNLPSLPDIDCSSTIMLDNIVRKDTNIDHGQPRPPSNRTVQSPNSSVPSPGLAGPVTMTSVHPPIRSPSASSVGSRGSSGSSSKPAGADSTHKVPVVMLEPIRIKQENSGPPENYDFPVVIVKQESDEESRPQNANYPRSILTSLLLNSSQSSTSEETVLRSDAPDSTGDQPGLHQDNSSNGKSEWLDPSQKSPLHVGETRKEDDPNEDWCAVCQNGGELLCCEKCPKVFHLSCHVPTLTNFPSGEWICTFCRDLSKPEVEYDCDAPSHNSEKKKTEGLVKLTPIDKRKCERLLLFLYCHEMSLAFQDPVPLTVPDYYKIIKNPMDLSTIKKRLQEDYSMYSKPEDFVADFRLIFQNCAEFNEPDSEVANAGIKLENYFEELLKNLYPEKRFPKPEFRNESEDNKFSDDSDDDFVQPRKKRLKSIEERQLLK

Row | SMILES | ΔTm [1] [°C] | ΔTm [2] [°C]
1 | O=C(N[C@H]1CCC[C@H](CO)C1)C1CCN(c2nc3cc(Cl)c(-c4ccc(Cl)cc4)cc3o2)CC1 | -3.15 | 1.95
2 | CN(C)C(=O)Cn1cc(-c2nc([C@@](C)(c3ccc(-c4cnc(N)nc4)cc3)C3CC3)no2)cn1 | -1.9 | 0.31
3 | COc1cc2ncnc(N[C@H](C)c3ccccc3)c2cc1OC1CCN(S(C)(=O)=O)CC1 | -3.35 | -1.88
4 | CCN1CCN(Cc2ccc(Nc3ncc(F)c(-c4cc(F)c5nc(C)n(C(C)C)c5c4)n3)nc2)CC1 | -1.43 | -2.28
5 | Nc1nccc(-c2c(-c3ccc(F)cc3)ncn2C2CCN(Cc3ccon3)CC2)n1 | -2.58 | -2.27
6 | CN(C)CC#Cc1ccc2[nH]c3c(c2c1)-c1nc(N)ncc1CCC3 | -1.33 | -0.98
7 | O=C(O)c1cc(-c2ccccc2)ccc1O | -1.31 | -1.78
8 | COc1ccc(F)c(F)c1C(=O)c1cnc(NC2CCN(S(C)(=O)=O)CC2)nc1N | 0.74 | -1.4
9 | CC(C)c1cnn2c(NCc3ccccc3)cc(NCCCCCCN)nc12 | 0.76 | -3.25
10 | CCc1ncnc(N2CCN(C(C)=O)CC2)c1C#Cc1ccc(N)nc1 | -1.64 | -3.55
11 | CN[C@@H]1CC[C@@H](c2ccc(Cl)c(Cl)c2)c2ccccc21 | -1.03 | -3.59
12 | NCCCc1c(C(=O)O)[nH]c2ccc(C(=O)Nc3ccccc3)cc12 | -2.73 | -4.02
13 | O=C(Cc1ccccc1)Nc1nnc(N2CC[C@@H]3[C@H]2CN3c2cccnn2)s1 | -3.72 | -3.22
14 | Cc1cc(-c2nc(-c3ccc(OC(F)(F)F)cc3)no2)nn1Cc1ccnc(N2CCN(C3CC3)CC2)c1 | 0.31 | 0.28
15 | CC(C)(C)OC(=O)CN1C(=O)c2c(OCC(=O)O)cccc2Oc2ccc(C(F)(F)F)cc21 | 0 | 0.32
16 | CN1CCN(C(=O)c2ccc3cc2OCCOCCNc2ccn4ncc-3c4n2)CC1 | 0.71 | -0.01
17 | CC1CCN(C(=O)[C@H](CCn2cccc2C#N)NS(=O)(=O)c2cccc3[nH]ccc23)CC1 | 0.4 | 0.4
18 | CN(C)C/C=C/C(=O)Nc1cccc(S(=O)(=O)N2CCC(NC(=O)c3n[nH]cc3NC(=O)c3c(Cl)cc(Cl)cc3Cl)CC2)c1 | -1.08 | 0.7
19 | CNC(=O)COc1cc2cc(Nc3nc(N4C[C@H](C)C[C@H](C)C4)ncc3Cl)ccc2n(C)c1=O | -0.33 | 0.23
20 | CN[C@@H](C)C(=O)N[C@H](C(=O)N1CCC[C@H]1C(=O)N[C@H](C(=O)NCCCCCCNC(=O)[C@@H](NC(=O)[C@@H]1CCCN1C(=O)[C@@H](NC(=O)[C@H](C)NC)C1CCCCC1)C(c1ccccc1)c1ccccc1)C(c1ccccc1)c1ccccc1)C1CCCCC1 (I: H-[NMeA][Chg]P[Dip] / II: H-[NMeA][Chg]P[Dip]; linker I:C-II:C via Hexamethylenediamine) | -4.77 | -4.59
21 | Cn1cc(Nc2nccc(N3CC4CCC(C3)N4C(=O)[C@@H]3CC3(F)F)n2)cn1 | -1.13 | -1.71
22 | Fc1ccc(Cl)cc1-c1nc(Nc2ccncc2)c2nccnc2n1 | -2.28 | -1.86
23 | COc1cccc(-c2c(C)c(Cc3c(F)cccc3C(F)(F)F)c3n(c2=O)[C@@H]([C@@H](N)c2ccccc2)CS3)c1F | -3.06 | 0.28
24 | Cc1nc2cccnc2n2c(-c3cc(C(C)(C)O)ncc3Cl)nnc12 | -1.96 | -2.03
25 | O=C(Nc1ccc(C(O)(C(F)(F)F)C(F)(F)F)cc1)c1ccc(C(F)(F)F)cc1 | -1.03 | -0.53

Row | SMILES | ΔTm [1] [°C] | ΔTm [2] [°C]
26 | Clc1cccc(Nc2nccc(NCCCN3CCOCC3)n2)c1 | -3.15 | -3.59
27 | Cc1nc2c(cc1F)c(-c1nnc3c(n1)NC(=O)C3(C)C)nn2Cc1cccc(F)c1F | -0.37 | 0.14
28 | O=C(CNCc1cc2ccccc2[nH]1)N[C@H]1CC[C@@H](c2nc3ccccc3[nH]2)CC1 | -0.08 | -0.53
29 | CCOC(=O)/N=C(\N)c1ccc(OCc2cccc(COc3ccc(C(C)(C)c4ccc(OC(=O)OCC)cc4)cc3)c2)cc1 | -10.4 | -0.45
30 | Cc1cc2nc(N3CCC(C(=O)NC4CCCC4)CC3)n(C(C)C)c2cc1C | -0.57 | -0.87
31 | COc1ccc(-c2cc3c(C)nc(N)nc3n([C@H]3CC[C@H](OCCO)CC3)c2=O)cn1 | -0.11 | -2.05
32 | CC(C=CC1=C(C)CCCC1(C)C)=CC=CC(C)=CC(=O)O | -5.12 | -4.24
33 | CC/C(=C(\c1ccccc1)c1ccc(OCCN(C)C)cc1)c1ccccc1 | -4.1 | -5.01
34 | CCN1C(=O)/C(=C(\NC2CCN(C)CC2)c2ccc3c(c2)OCO3)c2cc(C(C)=O)ccc21 | -12 | 0.3
35 | CCc1cc2c(cc1N1CCC(N3CCOCC3)CC1)C(C)(C)c1[nH]c3cc(C#N)ccc3c1C2=O | -2.92 | -0.86
36 | COc1ncc(-c2cc(-c3ncc(CN4C[C@@H](C)O[C@@H](C)C4)o3)c3cn[nH]c3c2)cc1NS(C)(=O)=O | 0.37 | -1.87
37 | O=c1[nH]c(CS[C@H]2CC[C@H](O)CC2)nc2cc(OCC3CC3)cc(F)c12 | -0.97 | -3.28
38 | OC(c1ccc(-c2ccc(CN3CCN(Cc4ccncc4)CC3)cc2)c(F)c1)(C(F)(F)F)C(F)(F)F | -1.34 | -2.91
39 | CC(=O)Nc1c(F)cc(C(=O)N[C@H]2CC[C@H](O)CC2)cc1O[C@@H](C)c1ccccc1 | -1.18 | -0.63
40 | COc1cc2ncnc(Nc3ccc4c(cnn4Cc4ccccc4)c3)c2cc1OC | -0.65 | -2.15
41 | CCNc1ccc(-c2nn(-c3ccccc3C)c3c2C(C)Cc2nc(NC(=O)OC)sc2-3)cn1 (stereo unspecified) | -2.96 | -3.54
42 | CC(C)N1CCN(Cc2cnc(-c3cc(-c4cccc5[nH]ccc45)cc4[nH]ncc34)o2)CC1 | 0 | -2.06
43 | CCCCC/C=C/C=C1/C(=O)C=C[C@@H]1C/C=C\CCCC(=O)O | -4.89 | -1.14
44 | c1ccc(C(OC2CCN(CCCc3nnn[nH]3)CC2)c2ccccc2)cc1 | -1 | -0.6
45 | Cn1nc(-c2ccc(C(N)=O)cc2)c2ccccc2c1=O | 0.79 | 0.31
46 | COc1cc(N2CCN(C)CC2)ccc1Nc1ncc2c(n1)N(C)c1ccccc1C(=O)N2CC(F)(F)F | -1.21 | -2.27
47 | O=C(Nc1ccc(OC(F)(F)Cl)cc1)c1cnc(N2CC[C@@H](O)C2)c(-c2cc[nH]n2)c1 | 0 | -3.05
48 | CN(C)c1ccc(-c2cc3ncccc3c(OCCCCO)n2)cc1 | -2.64 | -3.64
49 | C#Cc1cnc2[nH]cc(-c3cccc4c3CCN4C(=O)[C@@H]3CCCN3C#N)c2c1 | -0.57 | -0.61
50 | CN(C)C(=O)Cn1cc(-c2ccc(-c3nnc4ccccn34)cc2)cn1 | -1.96 | 0.35

Row | SMILES | ΔTm [1] [°C] | ΔTm [2] [°C]
51 | Cc1cn(CCN2CCN(c3ccccc3-c3cc(C#N)cc(C(=O)NCCCN4CCCC4)c3)CC2)c2ccccc12 | -2.78 | -1.92
52 | Cn1cc(-c2cnc3ccc4ccc(CS(=O)(=O)NCc5ccccn5)cc4c(=O)c3c2)cn1 | -1.72 | -0.28
53 | CN(C1CCc2c(c3ccccc3n2CC(=O)O)C1)S(=O)(=O)c1ccc(F)cc1 (stereo unspecified) | -1.34 | -0.54
54 | Cc1ncsc1-c1ccc(CNC(=O)[C@@H]2C[C@@H](O)CN2C(=O)[C@@H](NC(=O)C2(F)CC2)C(C)(C)C)c(OCCOc2ccc(CN3CCN(c4cc(-c5ccccc5O)nnc4N)CC3)cc2)c1 | 13.5 | 0
55 | COc1ccc(N(C(=O)Nc2c(C)cccc2C)c2cc(Nc3ccc(N4CCN(C)CC4)cc3)ncn2)c(OC)c1 | 2.62 | 0.7
56 | Cc1cc(NC(=O)c2cccc(NC(=O)/C=C/CN(C)C)c2)ccc1Nc1nccc(-c2cccnc2)n1 | -1.31 | -1.44
57 | O=C(NCCN1CCOCC1)c1ccc2nn(CCOc3ccc(Cl)cc3)cc2c1 | 0.04 | 0.35
58 | COc1cc(-c2cn(C)c(=O)c3cnccc23)c(OC)cc1CN(C)C | -0.72 | 0.32
59 | COc1cc(C(=O)O)ncc1C#Cc1ccccc1NS(=O)(=O)c1cccc2c(N(C)C)ccnc12 | 0.26 | -2.33
60 | CN(C)[C@H]1CC[C@H](Nc2ncc3ncnc(Nc4ccc(F)c(Cl)c4)c3n2)CC1 | -0.7 | -1.12
61 | O=C(O)CCC/C=C\C[C@@H]1[C@@H](/C=C/[C@@H](O)COc2cccc(C(F)(F)F)c2)[C@H](O)C[C@@H]1O | -0.49 | -0.79
62 | CC[C@H](Nc1c(C#N)c(-c2ccc(-c3cccc(C)c3F)cc2)nc2cnccc12)C(=O)O | -2.07 | -1.52
63 | O=C(O)CCn1c2c(c3ccccc31)C[C@H](NS(=O)(=O)c1ccc(F)cc1)CC2 | -1.19 | -1.73
64 | CNC(=O)c1c[nH]c2ccc(Nc3nccc(-c4ccccn4)n3)cc12 | -1.78 | -0.94
65 | CC(=O)N1CCN([C@H]2CCC[C@@H](NC(=O)c3cc4c(F)ccc(C)c4[nH]3)C2)CC1 | -1.7 | -1.5
66 | NC(=O)c1ccccc1Nc1nc(-c2ccc(N3CCOCC3)cc2)cc2ncccc12 | -2.32 | -2.3
67 | FC(F)(F)c1ccc(CNc2ccc(Cc3c[nH]c4ncc(Cl)cc34)cn2)cn1 | 2 | 1.98
68 | O=C(O)c1cc(F)c2nc(N3[C@@H]4CC[C@H]3C[C@@H](OCc3c(-c5ccccc5OC(F)(F)F)noc3C3CC3)C4)sc2c1 | -7.4 | -1.62
69 | CCN1C(=O)c2cc(C)ccc2N(C)c2ncccc21 | -1.19 | 0.2
70 | CNCc1ccc(-c2cc(-c3nc(-c4ccc(S(=O)(=O)C(C)C)cc4)cnc3N)on2)cc1 | -2.54 | -0.96
71 | Fc1cccc(-n2cnc3c(NCc4nc5c(F)c(F)ccc5[nH]4)nc(N4CCOCC4)nc32)c1 | 0.39 | -0.44
72 | COC(=O)Nc1nc2c(s1)-c1c(c(-c3cccnc3)nn1-c1ccc(C3(N(C)C)CC3)cc1)CC2 | -1.63 | -3.18
73 | O=C1CN(c2ccccc2F)C(NCCN2CCOCC2)=C1c1nc2cc(Br)ccc2c(=O)[nH]1 | -12.3 | 0.25
